# Reference: PubChem BioAssay (Tox21)
# Values without a mark were called inactive. Inconclusive results are not listed. A call without a number means that no potency is given here. Activity calls are given as the source filed them. Calls come from the whole dose curve; as a rule, active = well fitted curve in the direction sought with a large enough effect in the repeat runs; inconclusive = weak or mixed curves; inactive = no such curve, though single readings can be large; an effect the other way counts as inactive or inconclusive.
# Experiment: Caspase-3/7 induction in CHO-K1 cells by small molecules, qHTS assay (AID 1346980); note: nearly all actives have a fitted effect of over 15% in size
# Details: CHO-K1 caspase-3/7 induction, Caspase-Glo luminescence, 17 h; series mostly up to 92.4 µM
# Method in brief: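 Luminescent Caspase-Glo 3/7 read (30min, room temperature) quantified apoptosis induction. Cells were wild-type CHO-K1, treated with compound for 17hr at 37 C and 5% CO2.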
SMILES,outcome,caspase-3/7 activation
O=C1NC(=O)c2cccc3cccc1c23,inactive,–
SCCc1cnccn1,inactive,–
CCCCCCC(CO)CCCC (stereo not drawn),inactive,–
CCN(CC)CC(=O)Nc1c(C)cccc1C(=O)OC,inactive,–
O=S(=O)(Cl)c1c(Cl)cccc1Cl,inactive,–
CCC(CO)(CO)CO,inactive,–
c1ccc(CNc2ncnc3c2ncn3C2CCCCO2)cc1 (stereo not drawn),inactive,–
CC1CCC(C(C)CS)CC1S (stereo not drawn),inactive,–
CC(=O)C(C)=O,inactive,–
COc1ccc(C)cc1,inactive,–
CC(C)(C)CCCCCCOC(=O)c1ccccc1C(=O)OCCCCCCC(C)(C)C,inactive,–
COC(OC)OC,inactive,–
CC(=O)c1ccc[nH]1,inactive,–
Cc1cccc(C)c1NC(=O)c1cc(S(N)(=O)=O)c(Cl)cc1O,inactive,–
CCN(CC)c1cccc(O)c1,inactive,–
O=C(O)CCC(=O)OC[C@@H](NC(=O)C(Cl)Cl)[C@H](O)c1ccc([N+](=O)[O-])cc1,inactive,–
CC(C)(O)CCc1ccccc1,inactive,–
CC1C(C)(C)C2=C(C(=O)CCC2)C1(C)C (stereo not drawn),inactive,–
CCOC(=O)Oc1ccc(CCNC(=O)[C@H](CCSC)NC(C)=O)cc1OC(=O)OCC,inactive,–
C[C@@H]1C[C@H]2[C@@H]3CCC4=CC(=O)C=C[C@]4(C)[C@@]3(F)[C@@H](O)C[C@]2(C)[C@@]1(O)C(=O)COP(=O)(O)O,inactive,–

SMILES,outcome,caspase-3/7 activation
O=C1[C@@H]2[C@H]3CC[C@H](C3)[C@@H]2C(=O)N1CCCCN1CCN(c2ncccn2)CC1,inactive,–
CC1=CC[C@@]23C[C@@H]1C(C)(C)[C@@H]2CC[C@H]3C,inactive,–
CCCCCCCCCCCCCOC(=O)CCSCCC(=O)OCCCCCCCCCCCCC,–,0.789% [at 19 µM]
CC(=O)OCCC1CCCCC1,inactive,–
Cc1cc(CCCOc2c(C)cc(-c3noc(C(F)(F)F)n3)cc2C)on1,inactive,–
COc1cc(NS(=O)(=O)c2ccc(N)cc2)nc(C)n1,inactive,–
Nc1ccc(N=Nc2ccc(N)cc2)cc1,inactive,–
Nc1c(Cl)cc(Cl)cc1[N+](=O)[O-],inactive,–
CCCCCCCCCCCSCC(=O)O,inactive,–
Cc1ccc(N(CC2=NCCN2)c2cccc(O)c2)cc1,inactive,–
C=CC(=O)NC(C)C,inactive,–
FC(F)(F)C(F)(F)C(F)(F)C(F)(F)CCI,inactive,–
C/C(C=O)=C\c1ccccc1,inactive,–
O=C(c1ccccc1)C1CCC1,inactive,–
CCCCCCCC(=O)OCCCCCC,inactive,–
CCOC(=O)c1ccc(NC(=O)CN2CCCCC2)cc1,inactive,–
CCC(Cl)CC(Cl)C(Cl)C(Cl)C(Cl)C(C)Cl (stereo not drawn),–,-6.38% [at 19 µM]
CC(CO)(CO)C(=O)O,inactive,–
CCC(C)(C)C(=O)O,inactive,–

# Experiment: Caspase-3/7 induction in HepG2 cells by small molecules, qHTS cell viability counter screen (AID 1346981); note: nearly all actives have a fitted effect of over 30% in size; note: potency is the fitted concentration of half-maximal effect
# Details: CellTiter-Fluor fluorescence, 17 h; series mostly up to 92.4 µM
# Method in brief: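 Fluorescence read-out of live-cell protease activity (CellTiter-Fluor) after 1 hr with reagent. This was measured in the same wells as the caspase-3/7 luminescence, on HepG2 cells exposed to DMSO-dissolved compounds for 16 hr at 37 C.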
SMILES,Potency,"activity change, negative = cytotoxicity"
O=C1NC(=O)c2cccc3cccc1c23,inactive,–
SCCc1cnccn1,inactive,–
CCCCCCC(CO)CCCC (stereo not drawn),inactive,–
CCN(CC)CC(=O)Nc1c(C)cccc1C(=O)OC,inactive,–
O=S(=O)(Cl)c1c(Cl)cccc1Cl,inactive,–
CCC(CO)(CO)CO,inactive,–
c1ccc(CNc2ncnc3c2ncn3C2CCCCO2)cc1 (stereo not drawn),inactive,–
CC1CCC(C(C)CS)CC1S (stereo not drawn),inactive,–
CC(=O)C(C)=O,inactive,–
COc1ccc(C)cc1,inactive,–
CC(C)(C)CCCCCCOC(=O)c1ccccc1C(=O)OCCCCCCC(C)(C)C,inactive,–
COC(OC)OC,inactive,–
CC(=O)c1ccc[nH]1,inactive,–
Cc1cccc(C)c1NC(=O)c1cc(S(N)(=O)=O)c(Cl)cc1O,inactive,–
CCN(CC)c1cccc(O)c1,inactive,–
O=C(O)CCC(=O)OC[C@@H](NC(=O)C(Cl)Cl)[C@H](O)c1ccc([N+](=O)[O-])cc1,inactive,–
CC(C)(O)CCc1ccccc1,inactive,–
CC1C(C)(C)C2=C(C(=O)CCC2)C1(C)C (stereo not drawn),inactive,–
CCOC(=O)Oc1ccc(CCNC(=O)[C@H](CCSC)NC(C)=O)cc1OC(=O)OCC,inactive,–
C[C@@H]1C[C@H]2[C@@H]3CCC4=CC(=O)C=C[C@]4(C)[C@@]3(F)[C@@H](O)C[C@]2(C)[C@@]1(O)C(=O)COP(=O)(O)O,inactive,–

SMILES,Potency,"activity change, negative = cytotoxicity"
O=C1[C@@H]2[C@H]3CC[C@H](C3)[C@@H]2C(=O)N1CCCCN1CCN(c2ncccn2)CC1,inactive,–
CC1=CC[C@@]23C[C@@H]1C(C)(C)[C@@H]2CC[C@H]3C,inactive,–
CCCCCCCCCCCCCOC(=O)CCSCCC(=O)OCCCCCCCCCCCCC,–,6.29% [at 19 µM]
CC(=O)OCCC1CCCCC1,inactive,–
Cc1cc(CCCOc2c(C)cc(-c3noc(C(F)(F)F)n3)cc2C)on1,inactive,–
COc1cc(NS(=O)(=O)c2ccc(N)cc2)nc(C)n1,inactive,–
Nc1ccc(N=Nc2ccc(N)cc2)cc1,27.3 µM (active),–
Nc1c(Cl)cc(Cl)cc1[N+](=O)[O-],inactive,–
CCCCCCCCCCCSCC(=O)O,inactive,–
Cc1ccc(N(CC2=NCCN2)c2cccc(O)c2)cc1,inactive,–
C=CC(=O)NC(C)C,inactive,–
FC(F)(F)C(F)(F)C(F)(F)C(F)(F)CCI,inactive,–
C/C(C=O)=C\c1ccccc1,inactive,–
O=C(c1ccccc1)C1CCC1,inactive,–
CCCCCCCC(=O)OCCCCCC,inactive,–
CCOC(=O)c1ccc(NC(=O)CN2CCCCC2)cc1,inactive,–
CCC(Cl)CC(Cl)C(Cl)C(Cl)C(Cl)C(C)Cl (stereo not drawn),–,1.11% [at 19 µM]
CC(CO)(CO)C(=O)O,inactive,–
CCC(C)(C)C(=O)O,inactive,–
